Paper PMC4552634, “A New Set of Chemical Starting Points with Plasmodium falciparum Transmission-Blocking Potential for Antimalarial Drug Discovery” (PLoS ONE, 2015)
About 3,200 (25%) of roughly 13,000 compounds showed an effect of 50% or more. Some of the results follow.

tested on: P. falciparum stage V gametocytes; parameters: BacTiter-Glo ATP luminescence viability of purified stage V gametocytes in 384-well plates, per cent inhibition versus DMSO; conditions: 48 h, 5 µM; inhibitor

Compound	% Inhibition [%]
O=c1[nH]c(=O)n2c(nc3ccccc32)[nH]1 [TCMDC-131695]	19.78
CC1CN(CC(O)Cn2c3ccc(Br)cc3c3cc(Br)ccc32)CC(C)O1 (stereo not shown) [TCMDC-124072]	94.88
CC[C@H]1CN2CC[C@H]1C[C@H]2[C@H](O)c1cc(/C=C/c2ccc(F)cc2)nc2ccc(OC)cc12 [TCMDC-141367]	91.47
COc1ccc2ncc(Cl)c(CCN3CCC(NCc4ccc5c(n4)NC(=O)CO5)CC3)c2c1 [TCMDC-141808]	-9.673
Cc1ccc(C)c(Cn2ccc3nc(Cl)nc(Cl)c32)c1 [TCMDC-137818]	13.19
CC(C)(C)C1CC(=O)CC2C(=O)N(C3CCCCC3)C(=O)C21 (stereo not shown) [TCMDC-139129]	-1.455
COc1ccc(C(=O)C2CC2CN2CC=C(c3c[nH]c4cccc(Br)c34)CC2)cc1 (stereo not drawn) [TCMDC-136801]	-30.41
O=C(C=Cc1ccc(Cl)c(Cl)c1)NCCCCCN1CCCC(CCCNS(=O)(=O)c2ccc(Br)cc2)C1 (stereo not shown) [TCMDC-139592]	37.84
N#Cc1ccc(-c2ccc(C(=O)NCCCCN3CCC(c4cn(CCCO)c5ccccc45)CC3)cc2)cc1 [TCMDC-138837]	-51.57
Clc1nc(Cl)c2c(ccn2Cc2ccccc2)n1 [TCMDC-137801]	10.13
Cc1ccccc1C1CCN(C2CCC(NC(=O)c3ccc(-c4ccccn4)s3)CC2)CC1 (stereo not shown) [TCMDC-134106]	-14.35
N=C(N)Nc1ccc(Cc2ccc(NC(=N)N)cc2)cc1 [TCMDC-137917]	-14.93
COc1ccc2ncc(F)c([C@@H](O)CN3CCC(NCc4cc5c(cn4)OCCO5)CC3)c2c1 [TCMDC-135379]	9.097
CCn1cc2c3c(cc(C(=O)N[C@@H](Cc4ccccc4)[C@H](O)CNCc4cccc(OC)c4)cc31)N(C)S(=O)(=O)CC2 [TCMDC-135784]	29.74
Cc1ccc(O)cc1Nc1ccnc2cc(-c3csc(CNCCN4CCOCC4)n3)ccc12 [TCMDC-138457]	16.99
Cc1[nH]c(C)c(-c2ccc(-c3ccc(OC(F)(F)F)cc3)cc2)c(=O)c1Cl [TCMDC-136060]	114.3
CN1CCN(Cc2ccc(-c3ccc4c(Nc5ccc(F)cc5Cl)ccnc4c3)o2)CC1 [TCMDC-138452]	13.09
CNCCNCc1cccc(-c2cccc(-c3nc4c(C)cccc4[nH]3)c2)c1 [TCMDC-132825]	101.1
CC(C)CCN1CCC(Oc2ccc(NC(=O)c3ccccc3)cc2Cl)CC1 [TCMDC-133977]	11.22
Cc1ccc(NC(=O)N2CCC(n3c(-c4ccccc4)nc4cccnc43)CC2)cc1F [TCMDC-124742]	24.56
O=C(/C=C/c1ccc(Cl)c(Cl)c1)NCCCCCCN1CCCN(C(=O)Nc2ccc(Cl)c(C(F)(F)F)c2)CC1 [TCMDC-135935]	84.32
O=C(Nc1ccc(-c2cccc(-c3nc4ccccc4[nH]3)c2)cc1)c1cnn2cccnc12 [TCMDC-136863]	-40.98

Compound	% Inhibition [%]
COc1ccc2nccc([C@@H](O)CN3CCC(NCc4nc5cc(F)ccc5o4)CC3)c2c1 [TCMDC-140783]	-5.365
Cc1ccc(CON2C(N)=NC(N)=NC23CCCCC3)c2ccccc12 [TCMDC-131589]	35.49
O=C(Nc1cccc(-c2nn3ccccc3c2-c2ccnc(Nc3cccc(C(F)(F)F)c3)n2)c1)c1c(F)cccc1F [TCMDC-135527]	-78.64
Nc1nccc2ccc(-c3ccnc(NCc4cccnc4)n3)cc12 [TCMDC-136735]	-3.627
COc1cc2nccc(Nc3ccc4c(cnn4Cc4cccc(F)c4)c3)c2cc1OC.Cl [TCMDC-138105]	-72.46
O=C(Cc1ccc[n+]([O-])c1)Nc1cccc(-c2cccc(-c3nc4cc(C(F)(F)F)ccc4[nH]3)c2)c1 [TCMDC-136990]	-75.57
CCCCNc1nccc2ccc(-c3ccncc3)cc12 [TCMDC-136490]	-10.89
N#Cc1ccc(N2CCN(Cc3ccc(-c4ccc(-c5nc6ccccc6[nH]5)s4)cc3)CC2)nc1.O=C(O)C(F)(F)F [TCMDC-133119]	-24.51
Cc1ccc(F)cc1S(=O)(=O)Nc1ccc(CCN2CCC(N3CCCCC3)CC2)cc1 [TCMDC-134088]	60.27
CC1CCN(Cc2c(O)ccc3c(=O)c(-c4nc5ccccc5s4)c(N)oc23)CC1 [TCMDC-124313]	12.71
COc1ccc(CN(C)Cc2cc(C(C)C)c(C)cc2O)cc1F [TCMDC-124597]	-22.84
COC(=O)c1ccc(CC(C)NCC(O)c2ccc(F)c(Cl)c2)cc1 (stereo not drawn) [TCMDC-131517]	4.686
Cc1cccc2[nH]c(-c3cccc(-c4cccc(NC(=O)c5cccnc5)c4)c3)nc12 [TCMDC-136927]	36.77
O=C(NCC1CCC1)c1cnc(Nc2cccc(Cl)c2)nc1N1CCC1 [TCMDC-135363]	5.577
Cc1c(CC(=O)N(C)C2CCN(CCCCCNC(=O)/C=C/c3ccc(Cl)c(Cl)c3)CC2)sc2ccc(Cl)cc12 [TCMDC-139994]	-4.891
CCc1c(CCNCCCCCCNCCc2ccc(Br)cc2)ccc(OC)c1OC [TCMDC-132045]	110
COc1cc2nc(NCCc3ccccc3)nc(NCc3cc(C)no3)c2cc1OC [TCMDC-135435]	96.72
Cn1nc2ccc3ccccc3c2nc1=N [TCMDC-131260]	93.18
NC1=NC(c2ccccc2)N(c2ccccc2)C(N)=N1 (stereo not drawn) [TCMDC-123669]	-71.64
Cc1ccccc1C1CCN(c2ccc(NC(=O)c3ccc(Cl)nc3)cc2)CC1 [TCMDC-134586]	25.08
Nc1ncnc2cc(-c3cccc(S(N)(=O)=O)c3)sc12 [TCMDC-135294]	-17.5
